# Reference: PubChem BioAssay
# Where “and” joins values, the source holds several entries; their conditions need not be identical. Equal values may be shown once. Results filed as inconclusive are left out. Calls of active or inactive are those of the source.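 Rule for the calls, unless noted: active = compounds whose cell count with miR-34 switched on is under 0.7 times the count with it off; inactive = the rest.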
# Assays:
# [1] = molecular target: ATP-dependent translocase ABCB1 (Homo sapiens) (UniProt P08183); assay: P-glycoprotein substrate transport blockade – cell-based (AID 377; in the data active = fluorescence slope change above about 50%); settings: MDR1-expressing cells, fluorescent substrate accumulation slope; stronger effect = higher value; concentration not given here
# [2] = P. berghei load reduction in hepatocytes – cell-based, HepG2, luciferase luminescence, HepG2 viability, primary screen (AID 624349; in the data active = parasite load remaining mostly below about 12%, no sharp cut-off; inactive = mostly above about 10%;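 note: 100% = mean of DMSO negative control wells on the same plate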); settings: P. berghei liver stage in HepG2, luciferase luminescence, concentration not given here; parasite load remaining: stronger effect = lower value; viability: measured here: HepG2 viability without parasites
# [3] = Wnt pathway potentiators raising nuclear beta-catenin – imaging, WNT3A-conditioned medium, mouse C2C12, NPC library, primary screen (AID 1117326; in the data active = nuclear beta-catenin stimulation mostly above about 4.2%, no sharp cut-off; inactive = mostly below about 10%); settings: stronger effect = higher value
# [4] = stimulators of insulin release from INS-1E, primary screen, cell-based, 5 mM glucose, NPC library (AID 1117329;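 active = compound raises insulin release from rat beta cells at 5 mM glucose, no numeric limit stated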); settings: rat INS-1E insulin secretion, at 10 µM, stronger effect = higher value
# [5] = growth inhibition of GSK3B-pretreated HCT116 cells – cell-based, CellTiter-Glo, 0.2 to 20 µM (AID 1117336;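 active = compounds lowering colon cancer cell viability after pretreatment blocking the GSK3B kinase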); settings: HCT116 viability after GSK3B inhibitor, at 20 µM, stronger effect = higher value
# [6] = inhibition of endothelial tube formation, primary screen, imaging, VEGF stimulated, CD31 staining, tube area, NPC library (AID 1117340;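 active = compound that reduces growth-factor-driven endothelial tube area in a mixed cell culture, no cutoff stated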); settings: VEGF-stimulated ADSC/ECFC co-culture, at 10 µM, stronger effect = higher value
# [7] = GLP1 release stimulators, primary, NCI-H716, NPC library (AID 1117341;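 active = compound raises GLP1 secretion from the human gut endocrine cells, with no numeric limit stated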); settings: NCI-H716 cells, at 10 µM, stronger effect = higher value
# [8] = HCT116 colon cancer cell growth inhibition, primary screen, CellTiter-Glo luminescence, NPC library (AID 1117342;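 active = compounds that lower survival of HCT116 colon cancer cells in the luminescence readout, no numeric limit stated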); settings: at 20 µM (top of the series)
# [9] = reduced SW480 viability measured with CellTiter-Glo, NPC library, primary (AID 1117343;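 active = compounds that lower viability of the colon cancer cells in the luminescence readout, with no numeric limit stated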); settings: CellTiter-Glo luminescence; at 20 µM (top of the series) unless noted
# [10] = NPC library primary testing for decreased DLD-1 cell viability via CellTiter-Glo (AID 1117346;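 active = compounds that lower survival of DLD-1 colon cancer cells in the luminescence readout, no cutoff given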); settings: DLD-1 viability, CellTiter-Glo luminescence; at 20 µM (top of the series)
# [11] = viability loss with induced miR-34 in A549 – imaging, A549 dox-inducible miR-34, nuclei and caspase counts, primary screen (AID 1347080); settings: A549 miR-34 inducible, Hoechst nuclei count, 48 h
# [12] = molecular target: NAD(+) hydrolase SARM1 (Homo sapiens) (UniProt Q6SZW1); assay: blocking NAD cleavage by SARM1 SAM-TIR – cell lysate, NAD-Glo luminescence (AID 1508614;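 active = compound whose remaining NAD level is above about 45 nM, limit read from the data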;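 note: higher remaining NAD means stronger inhibition of SARM1 NADase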); settings: SAM-TIR HEK293T lysate NADase, at 1 µM, stronger effect = higher value
# [13] = molecular target: Mitogen-activated protein kinase 7 (Homo sapiens) (UniProt Q13164); assay: Gal4-ERK5 driven luciferase induction – cell-based, HTS, primary screen (AID 1508626;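 active = luciferase signal above three times the same-plate solvent-only control wells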;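 note: luciferase driven by Gal4-ERK5 fusion binding five Gal4 sites before minimal TATA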); settings: HeLa Gal4-ERK5 transactivation, 18 h, at 5 µM, stronger effect = higher value
# [14] = compounds altering viability of human ES cells (AID 493140; call rule not given here;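 note: cells exposed to compounds for four days before counting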); settings: human embryonic stem cell survival screen; stronger effect = higher value
# [15] = MELAS cybrid and Rieske KO viability enhancers – cell-based, MELAS cybrids, Rieske KO mouse fibroblasts, CellTiter-Glo, primary screen (AID 1508586;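 active = mean z-score across replicates of 1.96 or higher in either the MELAS or the Rieske mutant cell line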;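 note: z relative to plate mean and SD of compound and empty wells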); settings: low glucose
# [16] = galactose survival enhancers in mitochondrial complex I cybrids – cell-based, galactose medium, ATP luminescence, primary screen (AID 1645843;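 active = z-score of at least 1.8 in each of two replicates, scored against plate mean and spread of sample wells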;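 note: positive z means more ATP and so rescue of galactose-driven cybrid death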); settings: complex I mutant cybrid cells, 72 h, stronger effect = higher value
# [17] = stronger effect = lower value, cell number ratio, induced over uninduced
# [18] = measured here: relative caspase fold change +Dox/-Dox
# [19] = measured here: total cells with miR-34 induction, stronger effect = lower value
# [20] = measured here: total cells without miR-34 induction
# [21] = MELAS cybrid survival, CellTiter-Glo 48 h, stronger effect = higher value
# [22] = Rieske KO mouse fibroblast survival, CellTiter-Glo 72 h
# Sequence of NAD(+) hydrolase SARM1 (Homo sapiens) (Q6SZW1 whole entry, looked up, the tested form may be a part): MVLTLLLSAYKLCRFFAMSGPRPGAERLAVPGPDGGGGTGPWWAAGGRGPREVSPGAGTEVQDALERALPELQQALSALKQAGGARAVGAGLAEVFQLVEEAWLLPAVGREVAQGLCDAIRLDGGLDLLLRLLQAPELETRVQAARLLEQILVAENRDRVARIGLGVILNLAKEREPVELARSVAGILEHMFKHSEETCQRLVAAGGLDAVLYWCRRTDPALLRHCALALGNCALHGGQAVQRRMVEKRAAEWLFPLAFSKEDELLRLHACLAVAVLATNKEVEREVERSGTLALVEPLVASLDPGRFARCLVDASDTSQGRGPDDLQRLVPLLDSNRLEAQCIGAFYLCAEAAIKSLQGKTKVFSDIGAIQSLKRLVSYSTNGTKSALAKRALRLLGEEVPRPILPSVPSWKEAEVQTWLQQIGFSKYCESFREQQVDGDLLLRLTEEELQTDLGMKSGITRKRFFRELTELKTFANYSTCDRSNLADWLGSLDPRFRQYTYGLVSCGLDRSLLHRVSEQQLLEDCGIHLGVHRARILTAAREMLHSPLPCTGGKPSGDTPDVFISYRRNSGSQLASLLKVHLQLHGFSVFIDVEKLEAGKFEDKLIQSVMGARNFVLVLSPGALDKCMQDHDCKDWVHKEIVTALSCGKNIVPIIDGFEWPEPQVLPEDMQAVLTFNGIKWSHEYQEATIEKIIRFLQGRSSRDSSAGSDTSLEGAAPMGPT
# Sequence of Mitogen-activated protein kinase 7 (Homo sapiens) (Q13164 whole entry, looked up, the tested form may be a part): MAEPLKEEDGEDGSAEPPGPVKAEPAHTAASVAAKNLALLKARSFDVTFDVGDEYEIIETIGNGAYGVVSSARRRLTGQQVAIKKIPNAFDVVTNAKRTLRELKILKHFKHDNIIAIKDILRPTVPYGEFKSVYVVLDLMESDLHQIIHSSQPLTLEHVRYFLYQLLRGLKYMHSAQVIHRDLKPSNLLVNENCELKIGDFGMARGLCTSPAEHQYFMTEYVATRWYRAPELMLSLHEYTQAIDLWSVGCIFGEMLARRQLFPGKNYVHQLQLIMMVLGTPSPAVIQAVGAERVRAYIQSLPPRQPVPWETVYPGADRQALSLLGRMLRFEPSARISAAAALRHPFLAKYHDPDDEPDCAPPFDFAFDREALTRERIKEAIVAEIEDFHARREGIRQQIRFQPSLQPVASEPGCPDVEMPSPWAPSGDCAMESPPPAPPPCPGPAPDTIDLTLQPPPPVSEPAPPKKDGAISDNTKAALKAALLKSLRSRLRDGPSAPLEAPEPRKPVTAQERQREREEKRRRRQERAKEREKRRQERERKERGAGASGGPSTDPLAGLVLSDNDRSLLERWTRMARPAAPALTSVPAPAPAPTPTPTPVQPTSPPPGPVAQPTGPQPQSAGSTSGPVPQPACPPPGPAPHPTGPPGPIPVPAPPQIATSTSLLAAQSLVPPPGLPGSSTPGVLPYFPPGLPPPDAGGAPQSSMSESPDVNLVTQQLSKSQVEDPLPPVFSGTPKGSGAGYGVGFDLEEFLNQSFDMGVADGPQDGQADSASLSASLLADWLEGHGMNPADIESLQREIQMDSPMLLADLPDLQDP
# Sequence of ATP-dependent translocase ABCB1 (Homo sapiens) (P08183 whole entry, looked up): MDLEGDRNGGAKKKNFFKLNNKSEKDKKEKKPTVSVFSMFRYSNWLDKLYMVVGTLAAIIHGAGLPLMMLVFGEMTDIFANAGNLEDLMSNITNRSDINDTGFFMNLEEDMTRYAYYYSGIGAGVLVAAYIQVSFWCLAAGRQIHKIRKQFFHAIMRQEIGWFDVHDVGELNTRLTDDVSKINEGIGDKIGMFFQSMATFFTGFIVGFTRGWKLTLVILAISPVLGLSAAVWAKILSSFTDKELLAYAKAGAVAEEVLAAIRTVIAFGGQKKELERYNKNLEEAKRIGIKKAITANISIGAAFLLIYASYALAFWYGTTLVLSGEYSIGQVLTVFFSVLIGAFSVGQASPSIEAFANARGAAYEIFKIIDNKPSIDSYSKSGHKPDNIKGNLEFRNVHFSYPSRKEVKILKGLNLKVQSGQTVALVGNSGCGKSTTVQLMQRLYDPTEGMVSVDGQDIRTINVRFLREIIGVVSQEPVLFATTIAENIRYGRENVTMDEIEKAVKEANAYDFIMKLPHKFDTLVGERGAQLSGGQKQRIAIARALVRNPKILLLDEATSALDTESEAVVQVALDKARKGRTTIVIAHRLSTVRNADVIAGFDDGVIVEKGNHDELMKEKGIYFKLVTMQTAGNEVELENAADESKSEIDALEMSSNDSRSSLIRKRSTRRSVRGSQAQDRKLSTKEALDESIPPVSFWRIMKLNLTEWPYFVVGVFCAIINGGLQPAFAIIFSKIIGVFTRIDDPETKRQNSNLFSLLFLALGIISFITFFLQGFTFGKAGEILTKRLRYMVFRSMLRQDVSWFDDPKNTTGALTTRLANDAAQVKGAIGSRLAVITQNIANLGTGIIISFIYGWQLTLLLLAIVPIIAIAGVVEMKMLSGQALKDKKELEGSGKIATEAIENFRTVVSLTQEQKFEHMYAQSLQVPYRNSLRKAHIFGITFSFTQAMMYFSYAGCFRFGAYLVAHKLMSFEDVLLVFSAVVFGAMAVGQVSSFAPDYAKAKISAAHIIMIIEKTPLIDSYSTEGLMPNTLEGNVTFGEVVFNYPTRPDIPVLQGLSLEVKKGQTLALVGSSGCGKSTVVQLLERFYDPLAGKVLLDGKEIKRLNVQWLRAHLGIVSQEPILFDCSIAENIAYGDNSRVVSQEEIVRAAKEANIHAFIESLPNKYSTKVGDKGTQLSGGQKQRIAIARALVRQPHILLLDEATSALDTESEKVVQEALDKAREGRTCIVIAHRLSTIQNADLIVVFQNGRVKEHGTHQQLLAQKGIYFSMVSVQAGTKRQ
compound,measurement,setting,value
C1CCN2C[C@@H]3C[C@@H](CN4CCCC[C@@H]34)[C@H]2C1,fluorescence slope change,[1],10.6% (inactive)
same,parasite load remaining,[2],47.2% (inactive)
same,viability,[2],113%
same,nuclear beta-catenin stimulation,[3]; at 10 µM,-0.4% (inactive)
same,nuclear beta-catenin stimulation,"[3]; stimulation, at 2 µM",-0.5%
same,insulin secretion stimulation,[4],15.2% (inactive)
same,viability decrease,[5],5.9% (inactive)
same,tube area decrease,[6],-8.8% (inactive)
same,GLP1 secretion stimulation,[7],1.2% (inactive)
same,inhibition of viability,[8],22.6% (inactive)
same,viability decrease (inhibition),[9],3.2% (inactive)
same,viability decrease (inhibition),[10],4.2% (inactive)
same,fold change,[11]; [17],0.853 (inactive)
same,fold change,[11]; [18],1.2
same,cell count,[11]; [19],8930
same,cell count,[11]; [20],10500
same,remaining NAD,[12],10 nM (inactive)
same,luciferase signal,[13],60 AU (inactive)
C[C@]12CC[C@H]3[C@@H](CCC4=CC(=O)CC[C@@]43C)[C@@H]1CC[C@@H]2C(=O)CO,survival,[14],2.75 (inactive)
same,parasite load remaining,[2],95.4% (inactive)
same,viability,[2],96.9%
same,nuclear beta-catenin stimulation,[3]; at 10 µM,3.8% (inactive)
same,nuclear beta-catenin stimulation,"[3]; stimulation, at 2 µM",5.6%
same,insulin secretion stimulation,[4],0.8% (inactive)
same,viability decrease,[5],-35.8% (inactive)
same,tube area decrease,[6],34.3% (inactive)
same,GLP1 secretion stimulation,[7],2.7% (inactive)
same,inhibition of viability,[8],27.8% (inactive)
same,viability decrease (inhibition),[9],23.6% (inactive)
same,viability decrease (inhibition),[10],8.8% (inactive)
same,fold change,[11]; [17],0.793 (inactive)
same,fold change,[11]; [18],1.3
same,cell count,[11]; [19],7560
same,cell count,[11]; [20],9530
same,z-score,[15]; [21],-0.237 (inactive)
same,z-score,[15]; [22],0.173
CCCCc1cc2ccccc2c(OCCN(C)C)n1,survival,[14],4.17 (inactive)
same,parasite load remaining,[2],105% (inactive) and 71.5% (inactive)
same,viability,[2],105% and 79.9%
same,nuclear beta-catenin stimulation,[3]; at 10 µM,0.2% (inactive)
same,nuclear beta-catenin stimulation,"[3]; stimulation, at 2 µM",-0.1%
same,insulin secretion stimulation,[4],4.6% (inactive)
same,viability decrease,[5],-84.3% (inactive)
same,tube area decrease,[6],15.9% (inactive)
same,GLP1 secretion stimulation,[7],3.1% (inactive)
same,inhibition of viability,[8],22.3% (inactive)
same,viability decrease (inhibition),[9],72.1% (active)
same,viability decrease (inhibition),[10],-3.7% (inactive)
same,fold change,[11]; [17],0.931 (inactive)
same,fold change,[11]; [18],1.26
same,cell count,[11]; [19],6620
same,cell count,[11]; [20],7110
same,z-score,[15]; [21],0.0733 (inactive)
same,z-score,[15]; [22],0.0128
Cc1cc2c(OCC(CNC(C)(C)C)OC(=O)c3ccccc3)cccc2[nH]1 (configuration not stated),parasite load remaining,[2],45.6% (inactive)
same,viability,[2],114%
same,nuclear beta-catenin stimulation,[3]; at 10 µM,-0.6% (inactive)
same,nuclear beta-catenin stimulation,"[3]; stimulation, at 2 µM",-2.3%
same,insulin secretion stimulation,[4],38.9% (active)
same,viability decrease,[5],8% (inactive)
same,tube area decrease,[6],-1.9% (inactive)
same,GLP1 secretion stimulation,[7],8.9% (inactive)
same,inhibition of viability,[8],30.9% (inactive)
same,viability decrease (inhibition),[9],-10.4% (inactive)
same,viability decrease (inhibition),[10],-25.2% (inactive)
same,fold change,[11]; [17],0.853 (inactive)
same,fold change,[11]; [18],1.26
same,cell count,[11]; [19],9400
same,cell count,[11]; [20],11000
same,z-score,[15]; [21],-0.871 (inactive)
same,z-score,[15]; [22],-1.26
same,z-score,[16],0.13 (inactive)
NS(=O)(=O)c1cc2c(cc1Cl)NC(CC1CCCC1)NS2(=O)=O (configuration not stated),survival,[14],5.92 (inactive)
same,parasite load remaining,[2],80.8% (inactive)
same,viability,[2],73%
same,nuclear beta-catenin stimulation,[3]; at 10 µM,-0.9% (inactive)
same,nuclear beta-catenin stimulation,"[3]; stimulation, at 2 µM",-1.5%
same,insulin secretion stimulation,[4],4.2% (inactive)
same,viability decrease,[5],1% (inactive)
same,tube area decrease,[6],35.3% (inactive)
same,GLP1 secretion stimulation,[7],3.4% (inactive)
same,inhibition of viability,[8],1.1% (inactive)
same,viability decrease (inhibition),[9],-15.3% (inactive)
same,viability decrease (inhibition),[10],-0.6% (inactive)
same,fold change,[11]; [17],0.993 (inactive)
same,fold change,[11]; [18],0.594
same,cell count,[11]; [19],9530
same,cell count,[11]; [20],9590
same,z-score,[15]; [21],0.486 (inactive)
same,z-score,[15]; [22],-0.891
CCCNC(C)C(=O)Nc1c(C)csc1C(=O)OC (configuration not stated),survival,[14],18.4 (inactive)
same,parasite load remaining,[2],137% (inactive)
same,viability,[2],71.1%
same,nuclear beta-catenin stimulation,[3]; at 10 µM,-0.2% (inactive)
same,nuclear beta-catenin stimulation,"[3]; stimulation, at 2 µM",2%
same,insulin secretion stimulation,[4],4.8% (inactive)
same,viability decrease,[5],1.9% (inactive)
same,tube area decrease,[6],5.2% (inactive)
same,GLP1 secretion stimulation,[7],-3.4% (inactive)
same,inhibition of viability,[8],8.5% (inactive)
same,viability decrease (inhibition),[9],2.2% (inactive)
same,viability decrease (inhibition),[10],2.2% (inactive)
same,fold change,[11]; [17],0.925 (inactive) and 0.913 (inactive)
same,fold change,[11]; [18],0.61 and 0.602
same,cell count,[11]; [19],8960 and 8560
same,cell count,[11]; [20],9680 and 9380
same,z-score,[15]; [21],-0.278 (inactive) and -0.744 (inactive)
same,z-score,[15]; [22],-0.148 and -0.857
OCc1ccccn1,nuclear beta-catenin stimulation,[3]; at 10 µM,-1% (inactive)
same,nuclear beta-catenin stimulation,"[3]; stimulation, at 2 µM",0.3%
same,insulin secretion stimulation,[4],0% (inactive)
same,viability decrease,[5],4.8% (inactive)
same,tube area decrease,[6],-15.2% (inactive)
same,GLP1 secretion stimulation,[7],-2.9% (inactive)
same,inhibition of viability,[8],-23.7% (inactive)
same,viability decrease (inhibition),[9],30.6% (active)
same,viability decrease (inhibition),[10],-10.2% (inactive)
same,fold change,[11]; [17],0.898 (inactive)
same,fold change,[11]; [18],0.701
same,cell count,[11]; [19],8220
same,cell count,[11]; [20],9160
same,remaining NAD,[12],10 nM (inactive)
CCC(=O)c1ccc(O)cc1,nuclear beta-catenin stimulation,[3]; at 10 µM,2.6% (inactive)
same,nuclear beta-catenin stimulation,"[3]; stimulation, at 2 µM",-0.5%
same,insulin secretion stimulation,[4],0.1% (inactive)
same,viability decrease,[5],8.05% (inactive)
same,tube area decrease,[6],5.9% (inactive)
same,GLP1 secretion stimulation,[7],-2.3% (inactive)
same,inhibition of viability,[8],16.7% (inactive)
same,viability decrease (inhibition),[9],60.1% (active)
same,viability decrease (inhibition),[10],25.2% (inactive)
same,fold change,[11]; [17],0.903 (inactive)
same,fold change,[11]; [18],0.966
same,cell count,[11]; [19],7980
same,cell count,[11]; [20],8840
same,remaining NAD,[12],10 nM (inactive)
CC(C)(C)C(=O)OCOC(=O)[C@@H]1N2C(=O)[C@@H](NC(=O)[C@H](N)c3ccccc3)[C@H]2SC1(C)C,survival,[14],8.83 (inactive)
same,parasite load remaining,[2],105% (inactive)
same,viability,[2],75%
same,nuclear beta-catenin stimulation,[3]; at 10 µM,-2.4% (inactive)
same,nuclear beta-catenin stimulation,"[3]; stimulation, at 2 µM",-1.3%
same,insulin secretion stimulation,[4],2.2% (inactive)
same,viability decrease,[5],-4.7% (inactive)
same,tube area decrease,[6],-15.2% (inactive)
same,GLP1 secretion stimulation,[7],2.6% (inactive)
same,inhibition of viability,[8],-17.9% (inactive)
same,viability decrease (inhibition),[9],5.3% (inactive)
same,viability decrease (inhibition),[10],-16.8% (inactive)
same,fold change,[11]; [17],0.926 (inactive)
same,fold change,[11]; [18],0.701
same,cell count,[11]; [19],9310
same,cell count,[11]; [20],10100
same,z-score,[15]; [21],-1.1 (inactive)
same,z-score,[15]; [22],-0.251
C[N+]1(C)CCC(=C(c2ccccc2)c2ccccc2)CC1,survival,[14],14.4 (inactive)
same,parasite load remaining,[2],49.5% (inactive) and 80.3% (inactive)
same,viability,[2],48.7% and 94.9%
same,nuclear beta-catenin stimulation,[3]; at 10 µM,1.1% (inactive)
same,nuclear beta-catenin stimulation,"[3]; stimulation, at 2 µM",-1.3%
same,insulin secretion stimulation,[4],3.5% (inactive)
same,viability decrease,[5],-7.5% (inactive)
same,tube area decrease,[6],23.2% (inactive)
same,GLP1 secretion stimulation,[7],0% (inactive)
same,inhibition of viability,[8],7.97% (inactive)
same,viability decrease (inhibition),[9],40.8% (inactive)
same,viability decrease (inhibition),[10],-3.1% (inactive)
same,fold change,[11]; [17],0.907 (inactive) and 1.1 (inactive)
same,fold change,[11]; [18],0.619 and 0.415
same,cell count,[11]; [19],8340 and 8800
same,cell count,[11]; [20],9190 and 7990
same,z-score,[15]; [21],-0.294 (inactive) and -0.951 (inactive)
same,z-score,[15]; [22],-0.199 and -0.0737
